Screens from PubChem.
The list is not random: actives were taken first. Their share in the collection is about 11%.
Luciferase inh: Firefly luciferase inhibition profiling of diverse chemical library using quantitative high-throughput screening; Luciferin 4-monooxygenase (Photinus pyralis), P08659; purified P. pyralis luciferase, luminescence, biochemical; Potency, µM (top dose mostly 115 µM), usual class: inhibitors; AID 1347043, 2019; actives 2.5% (n = 76,000); note: nearly all actives have a fitted effect of over 65% in size
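Luminescence read by CCD imaging after purified firefly luciferase (10nM final) was added to substrate buffer holding 10uM D-luciferin and 10uM ATP, pH 7.5, pre-dosed with compound.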
hNpr1 antagonist: Natriuretic polypeptide receptor (hNpr1) antagonism - Primary qHTS | Atrial natriuretic peptide receptor 1 (Homo sapiens), P16066 | HEK293 hNpr1 GloSensor cGMP, ANP-stimulated luminescence | Potency, µM (highest dose often 46.3 µM), inactives show at the top dose activity change, negative = inhibition, hits mostly inhibitors | actives 1.6% (n = 76,000) | AID 1347048, 2019; calls by dose curve; note: nearly all actives have a fitted effect of over 60% in size
Target sequence (P16066 whole entry, looked up): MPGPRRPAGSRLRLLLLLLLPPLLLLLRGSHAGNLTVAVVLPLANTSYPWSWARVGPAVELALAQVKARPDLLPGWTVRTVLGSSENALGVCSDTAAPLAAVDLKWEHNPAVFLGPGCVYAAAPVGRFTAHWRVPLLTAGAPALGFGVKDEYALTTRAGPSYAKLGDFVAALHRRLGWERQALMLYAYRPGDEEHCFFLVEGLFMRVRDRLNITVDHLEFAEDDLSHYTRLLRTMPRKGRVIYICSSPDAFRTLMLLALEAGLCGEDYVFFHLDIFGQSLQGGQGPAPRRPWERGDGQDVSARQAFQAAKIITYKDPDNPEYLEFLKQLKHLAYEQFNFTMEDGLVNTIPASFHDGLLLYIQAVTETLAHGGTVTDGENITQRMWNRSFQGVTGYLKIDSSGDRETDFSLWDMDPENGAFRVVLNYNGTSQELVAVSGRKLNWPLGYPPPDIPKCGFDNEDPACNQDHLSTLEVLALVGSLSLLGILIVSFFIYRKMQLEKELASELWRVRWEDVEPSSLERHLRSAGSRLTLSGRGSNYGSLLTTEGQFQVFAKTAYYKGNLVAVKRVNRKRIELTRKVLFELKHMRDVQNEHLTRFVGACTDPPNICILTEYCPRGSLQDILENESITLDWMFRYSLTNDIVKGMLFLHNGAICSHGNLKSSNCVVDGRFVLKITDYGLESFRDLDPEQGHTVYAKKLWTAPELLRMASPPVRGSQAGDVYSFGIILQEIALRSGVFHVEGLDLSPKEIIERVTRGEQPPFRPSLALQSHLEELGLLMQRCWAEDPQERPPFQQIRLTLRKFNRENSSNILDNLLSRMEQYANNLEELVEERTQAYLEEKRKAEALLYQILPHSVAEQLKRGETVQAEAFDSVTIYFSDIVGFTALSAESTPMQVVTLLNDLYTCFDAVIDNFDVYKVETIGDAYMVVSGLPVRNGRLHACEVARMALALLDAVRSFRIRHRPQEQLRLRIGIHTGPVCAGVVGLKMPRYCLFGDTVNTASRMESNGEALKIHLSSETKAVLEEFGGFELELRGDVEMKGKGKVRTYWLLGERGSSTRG
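Compound pre-incubated 30 min at room temperature on GloSensor-loaded HEK293 cells stably carrying hNpr1 and the pGS-40F cGMP biosensor. Stimulation uses hNppA at 0.1 nM final; luminescence is taken at baseline and 20 min post-agonist.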
HEK cytotox: Cytotoxic Profiling in HEK 293 Cell Line of Diverse Libraries Using Quantitative High-Throughput Screening; actives 6.6% (n = 94,000); HEK 293 viability, ATP luminescence (CellTiter-Glo), 48-72 h; AID 1345083, 2018; Potency, µM (doses to about 115 µM), inactives show at the highest dose activity change, negative = cytotoxicity, most hits filed as inhibitors; note: nearly all actives have a fitted effect of over 60% in size
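Viability of HEK 293 cells, plated at 250 cells/well, was judged by cellular ATP after compound treatment for 48 or 72 hr. Luminescence was imaged 10 min after CellTiter-Glo addition at room temperature.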
NIH3T3 tox: Cytotoxic Profiling in NIH 3T3 Cell Line of Diverse Libraries Using Quantitative High-Throughput Screening; NIH 3T3 viability, CellTiter-Glo ATP luminescence, 48-72 h; Potency, µM (highest dose often 96.7 µM), inactives show at the highest dose activity change, negative = cytotoxicity, usual class: inhibitors; actives 4.3% (n = 94,000); AID 1345082, 2018; note: nearly all actives have a fitted effect of over 55% in size
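Cytotoxicity is measured as loss of cellular ATP: NIH 3T3 cells (400/well) are exposed to compound for 48 or 72 hr at 37 °C, then CellTiter-Glo luminescence is imaged after 10 min at room temperature.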
* marks the source's active call; other numbers are inactive results; i = inactive; ? = inconclusive; nt = no result shown; [ ] = remark or other dose. Unless noted, calls come from the whole dose curve; as a rule, active = well fitted curve in the direction sought with a large enough effect; inconclusive = small, poorly fitted or top-dose-only effect, or another doubt; inactive = no such curve, though single readings can be large; an effect the other way counts as inactive or inconclusive. % is set by controls: 0 for no effect and ±100 for the full control effect; potency is the fitted concentration of half-maximal effect.

SMILES | Luciferase inh | hNpr1 antagonist | HEK cytotox | NIH3T3 tox
Cc1cc(-c2nccc3c(=O)cc(N4CCOCC4)oc23)ccn1 | i | 4.6%[70.6 µM] | -21.4%[172 µM] | 31.6µM*
CC1(C)CC(NC(=O)C2CCN(c3nc(-c4ccccc4)nc4c3CCC4)CC2)CCO1 (stereo not drawn) | i | 5.6% | ? | ?
COc1ccc(NC(=O)C2CCN(c3cc(C(F)(F)F)ncn3)CC2)cc1Cl | i | ? | ? | ?
COC(=O)CNC(=O)C1CCCN(Cc2cccc(-c3cccc(C)c3)c2)C1 (stereo not drawn) | nt | nt | -21.2% | ?
CCCN1CCCC2(Cc3ccccc3CN(C(=O)c3c(C)noc3C)C2)C1 (stereo not drawn) | nt | nt | -25.0% | -8.5%
CN1CCC(Cn2ccc3c(N4CCOCC4)nc(-c4cccc(N5CCOCC5)c4)cc32)CC1 | i | -1.0% | ? | 31.6µM*
O=C(Nc1cccc(-c2nnc3n2CCCC3)c1)c1ccc(F)cc1 | i | 4.1% | -21.4% | ?
Cc1noc(C)c1-c1cc2c(cc(-c3ccccc3)n2C)c(N2CCOCC2)n1 | i | -0.3%[70.6 µM] | 56.2µM* | 31.6µM*
O=c1cc(N2CCOCC2)oc2c(-c3cccc4[nH]ccc34)nccc12 | i | 6.9%[70.6 µM] | ? | 8.91µM*
C=CCn1cc2c3c(cccc31)[C@H](CC(C)C)N[C@H](C(=O)O)C2 | i | 2.3%[70.6 µM] | -25.7%[172 µM] | ?
COc1cccc(CC(=O)Nc2ccc3c(N4CCCCC4)ncnc3c2)c1 | i | ? | 31.6µM* | ?
CN1CCN([C@H]2[C@@H]3OC[C@@H](O3)[C@@H](NC(=O)Nc3cccc(C#N)c3)[C@@H]2O)CC1 | i | 4.0%[70.6 µM] | -27.3%[172 µM] | -2.7%[174 µM]
Cc1nn(-c2ccccc2)c2c1C(C)N(C1CCN(C(=O)c3ccc(F)cc3)C1)C2=O (stereo not drawn) | nt | nt | 44.7µM* | ?
O=C1Nc2ccc(-c3cccc(C(F)(F)F)c3)cc2C(=O)N2CCN(C(=O)c3cccc(F)c3)C[C@H]12 | ? | -3.6% | 31.6µM* | ?
COc1ccc(-c2noc(Nc3cc(C)cc(C)c3)n2)cc1 | ? | -10.1% | ? | ?
COc1ccc(CC(=O)NC2CCN(Cc3cccc(-c4cccs4)c3)CC2)cc1 | nt | nt | -30.8% | -32.1%
CC1(CCCCc2ccccc2)COc2ccc(C(=O)NC3CCC(O)CC3)cc2N1 (stereo not drawn) | i | -5.1%[70.6 µM] | 70.8µM* | 79.4µM*
COc1ncccc1-c1nc(-c2c(C)noc2C)cc2[nH]c(C)cc12 | i | 3.1%[70.6 µM] | ? | ?
CCc1ccc(NC(=O)Cn2c(N(C)Cc3ccccc3)nc(C)cc2=O)cc1 | i | ? | 35.5µM* | ?
COCCN1Cc2ccccc2N(CC(O)COc2ccccc2)CCC1=O (stereo not drawn) | nt | nt | ? | -25.0%
CN(C)c1ccc(CN2CCC3(C2)C(=O)N(C)c2ccccc23)cc1 (stereo not drawn) | i | -6.1%[70.6 µM] | 79.4µM* | ?
O=C(c1ccc(C(F)(F)F)cc1)N1CC2(Cc3ccccc3NC2=O)C1 | nt | nt | ? | -11.3%
COc1ccc(C(=O)N2CCCN(c3cc(-c4ccccc4)[nH]n3)CC2)cc1F | i | -14.0% | ? | -13.9%
CCN1c2cc(C(=O)NCc3ccc(C)cc3)ccc2C(=O)N2CCCCCC21 (stereo not drawn) | i | -8.3% | ? | ?
COc1ccccc1-c1ccc(C(=O)N2CCC(C(=O)NCc3ccc(C(F)(F)F)cc3)CC2)cc1 | nt | nt | 35.5µM* | ?
SMILES | Luciferase inh | hNpr1 antagonist | HEK cytotox | NIH3T3 tox
CCCCCNC(=O)c1noc(-c2ccccc2F)n1 | ? | -8.8% | ? | ?
COc1ccccc1N1CCN(C(=O)C(C)[C@@H]2CCc3c(C)cc(OCCN4CCOCC4)c(C)c3C2)CC1 (stereo partly drawn) | i | ? | 22.4µM* | ?
COc1ccc(NC(=O)O[C@@H]2CO[C@H]3[C@@H]2OC[C@@H]3NCc2ccc(-c3ccccc3)cc2)cc1 | ? | 5.62µM* | 35.5µM* | ?
Cc1ccc(C)c(C(=O)N2CCN(C(=O)c3nnn4c3COC(c3ccc(Cl)cc3)C4)CC2)c1 (stereo not drawn) | i | ? | 44.7µM* | ?
Cc1ccc(C2Cn3cnc(C(=O)N4CCC(C(=O)NCCC5=CCCCC5)CC4)c3CO2)cc1 (stereo not drawn) | 28.2µM* | -9.6% | -13.5% | -25.7%
COc1ncc(-c2ccc3ncn(-c4ccc(F)cc4F)c(=O)c3n2)cn1 | i | -2.1%[70.6 µM] | 89.1µM* | ?
O=C(Cc1ccsc1)N1CCCN(c2cc(-c3ccc(Cl)cc3)[nH]n2)CC1 | i | ? | ? | ?
O=C(c1csc(-c2cccs2)n1)N1CCC2(CCCO2)CC1 | 35.5µM* | 3.0% | ? | ?
Cc1ccc(NC(=O)c2nc3sccn3c2-c2ccncc2)cc1 | nt | nt | 112µM* | ?
O=C(NCc1cccc(C(F)(F)F)c1)C1CCCN(Cc2cccc(-c3cccs3)c2)C1 (stereo not drawn) | nt | nt | ? | 7.94µM*
CCN1c2cc(C(=O)Nc3ccc(OC)cc3)ccc2C(=O)N2CCCC21 (stereo not drawn) | i | -12.9% | 1.8% | 4.1%
Cc1ccc(C(=O)N2CCC3(CCC3N3CCOCC3)CC2)s1 (stereo not drawn) | nt | nt | -23.2% | -10.8%
COc1ccc(-c2noc(-c3nc(C(C)C)no3)n2)cc1OC | i | 0.9% | ? | i
Cc1ccc(C2Cn3nnc(C(=O)N4CCC(C(=O)NC5CCCC5)CC4)c3CO2)cc1 (stereo not drawn) | 11.2µM* | 1.0% | 6.3% | i
CC(=O)Nc1ccccc1-c1c(C)nn2c1N(Cc1ccccc1)CCC2 | i | -2.5%[70.6 µM] | ? | ?
COc1ccc(Nc2ccnc(N3CCC(N[S+](=O)([O-])c4cccc(C(F)(F)F)c4)CC3)n2)cc1 | nt | nt | 22.4µM* | 17.8µM*
CC(C)(C)NC(=O)C[C@@H]1CCNC[C@@H]1Cc1cc(COc2ccccc2)on1 | i | 5.3%[70.6 µM] | ? | -17.4%[174 µM]
COc1cccc(-c2cc3c(=O)n(CCNC(=O)C(C)Oc4ccccc4)ccn3n2)c1 (stereo not drawn) | ? | ? | 44.7µM* | ?
C#CCN(C)C(=O)[C@@H](C)C1CC[C@@]2(C)Cc3sc(NCCCC)nc3[C@@H](C)[C@@H]2[C@H]1O (stereo partly drawn) | 17.8µM* | -20.1%[70.6 µM] | ? | ?
NC(=O)CN1C(=O)CO[C@H]2CN(CCCc3ccccc3)C[C@H]21 | i | -19.1%[70.6 µM] | -11.0%[172 µM] | ?
CCS(=O)(=O)Nc1ccc(C2(C(=O)NCc3ccc4c(c3)OCO4)CCCCC2)cc1 | i | 4.0% | ? | ?
